Results published in PubChem BioAssay (NCI).
Several values for one entry are separate records, joined by “and”; a condition that tells them apart may be missing. Equal values may be shown once. This is part of a sample that, as a whole, favours compounds with a hit. Of some 79,000 tested, about 15% had one in any assay. Some structures have more than one record in an assay (separate samples or runs), and their calls can disagree. Activity calls are given as the source filed them. Cut-off read from the data, not from the text of the source: active = growth inhibition above about 70%; inactive = the rest.

Experiments:
[1] = NCI Yeast Anticancer Drug Screen. Data for the rad50 strain (AID 155);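 note: 0% = growth of vehicle-only cultures of the same strain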; settings: S. cerevisiae rad50 strain growth inhibition, stronger effect = higher value
Summary of the method: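 Relative growth inhibition (compound vs vehicle) was measured in yeast with a defined repair-gene alteration.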

[2] = NCI Yeast Anticancer Drug Screen. Data for the mec2-1 strain (AID 157); settings: S. cerevisiae mec2-1 strain, stronger effect = higher value
Summary of the method: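 Readout is yeast growth inhibition, normalised to vehicle-treated controls, in the mec2-1 strain exposed to compound.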

[3] = NCI Yeast Anticancer Drug Screen. Data for the sgs1 mgt1 strain (AID 161);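 note: 0% = growth of cultures given vehicle only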; settings: S. cerevisiae sgs1 mgt1 strain, stronger effect = higher value
Summary of the method: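 Percent growth inhibition was derived by comparing compound-exposed mutant yeast with vehicle-exposed cultures. The strain carries alterations in DNA damage repair.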

[4] = NCI Yeast Anticancer Drug Screen. Data for the cln2 rad14 strain (AID 165);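 note: 0% = growth equal to vehicle treated cultures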; settings: S. cerevisiae cln2 rad14 strain, stronger effect = higher value
Summary of the method: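 Relative to vehicle controls, growth inhibition of compound-treated cln2 rad14 yeast was recorded.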

[5] = NCI Yeast Anticancer Drug Screen. Data for the bub3 strain (AID 167); settings: S. cerevisiae bub3 mutant strain, stronger effect = higher value
Summary of the method: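 Screening used yeast with an engineered genetic alteration affecting cell cycle control. Compound-exposed cultures were compared with vehicle cultures, and reduced growth was taken as inhibition.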

[6] = NCI Yeast Anticancer Drug Screen. Data for the mlh1 rad18 strain (AID 175); settings: S. cerevisiae mlh1 rad18 strain growth inhibition, stronger effect = higher value
Summary of the method: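 Test agents were incubated with a yeast strain of defined genotype (DNA damage repair defect). Inhibition of growth was derived by comparison with vehicle-exposed cultures.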

[7] = at 5.0 µM (retest, dose inferred, filed as 0.5)
[8] = at 50.0 µM (retest, dose inferred, filed as 5.0)

Measured: growth inhibition

Cc1cc(C)nc(NS(=O)(=O)c2ccc(Nc3c4ccccc4nc4c(C(=O)NCCCN(CCO)CCO)cccc34)cc2)n1
active: [4]; [7] 70% | [4]; at 50.0 µM 74.3% | [5]; at 50.0 µM 78.2%
inactive: [1]; [7] -20% | [1]; [8] 20% | [1]; at 50.0 µM 45% | [2]; [7] -13% | [2]; [8] -14% | [2]; at 50.0 µM 25.8% | [3]; [7] -2% | [3]; [8] -5% | [3]; at 50.0 µM -4.65% | [4]; [8] 5% | [5]; [7] -14% | [5]; [8] 3% | [6]; [7] -7% | [6]; [8] 1% | [6]; at 50.0 µM 60.2%

COC1/C=C/OC2(C)Oc3c(C)c(O)c4c(c3C2=O)C(=O)C=C(NC(=O)/C(C)=C\C=C\C(C)C2OC(C)(C)OC(C2C)C(C)C(OC(C)=O)C1C)C4=O (centres undefined)
inactive: [1]; [7] 2% | [1]; at 50.0 µM 51.9% | [2]; [7] 30% | [2]; at 50.0 µM 57.3% | [3]; [7] -3% | [3]; at 50.0 µM 60.8% | [4]; [7] 1% | [4]; at 50.0 µM 57% | [5]; [7] 2% | [5]; at 50.0 µM 45.8% | [6]; [7] 3% | [6]; at 50.0 µM 60.8%
active: [1]; [8] 89% | [2]; [8] 79% | [3]; [8] 73% | [4]; [8] 89% | [5]; [8] 74% | [6]; [8] 92%

c1ccc(-c2nc3ccccc3[nH]2)cc1
inactive: [1]; [7] 1% | [1]; [8] 28% | [1]; at 50.0 µM 6.4% and 34.6% | [2]; [7] -3% | [2]; [8] 19% | [2]; at 50.0 µM -5.55% and 5.3% | [3]; [7] -11% | [3]; [8] 29% | [3]; at 50.0 µM -8.85% and 1% | [4]; [7] 4% | [4]; [8] 39% | [4]; at 50.0 µM -50.4% and -4.4% | [5]; [7] 0% | [5]; [8] 24% | [5]; at 50.0 µM -13.2% and -5.15% | [6]; [7] 0% | [6]; at 50.0 µM -0.55% and 43%
active: [6]; [8] 74%

Cc1cc(/C=C/C2CCC3CC(C)CCC3N2CCO)c(C)n1-c1ccccc1 (centres undefined)
active: [1]; [8] 95% | [1]; at 50.0 µM 99.1% | [2]; [8] 99% | [2]; at 50.0 µM 98.8% | [3]; [8] 100% | [3]; at 50.0 µM 99.2% | [4]; [8] 90% | [4]; at 50.0 µM 98.8% | [5]; [8] 98% | [5]; at 50.0 µM 98% | [6]; [8] 97% | [6]; at 50.0 µM 97.9%
inactive: [1]; [7] 16% | [2]; [7] 19% | [3]; [7] 26% | [4]; [7] 12% | [5]; [7] 21% | [6]; [7] 17%

CCOC(=O)c1c[nH]c2c(ccc3cccnc32)c1=O
active: [6]; [8] 84% and 79%
inactive: [1]; [7] 10% and 5% | [1]; [8] 64% and 66% | [1]; at 50.0 µM 38% and 38.8% | [2]; [7] 7% and -15% | [2]; [8] 64% and 43% | [2]; at 50.0 µM 13.9% and 12.2% | [3]; [7] 8% and -1% | [3]; at 50.0 µM 10.8% and 52.7% | [4]; [7] 3% and -3% | [4]; [8] 43% and 41% | [4]; at 50.0 µM 26.9% and 24.3% | [5]; [7] -3% and 4% | [5]; [8] 48% and 43% | [5]; at 50.0 µM 18.4% and 6.8% | [6]; [7] 2% and -1%
85% (active) and 56% (inactive): [3]; [8]
37.7% (inactive) and 79.8% (active): [6]; at 50.0 µM

CCSC(=NC)Nc1ccc(Oc2ccc(Cl)cc2)cc1
active: [1]; [8] 90% | [1]; at 50.0 µM 81.9% | [2]; [8] 83% | [3]; [8] 99% | [3]; at 50.0 µM 92.4% | [4]; [8] 75% | [4]; at 50.0 µM 71.1% | [5]; [8] 72% | [5]; at 50.0 µM 88.2% | [6]; [8] 97% | [6]; at 50.0 µM 81.6%
inactive: [1]; [7] 38% | [2]; [7] 39% | [2]; at 50.0 µM 67.8% | [3]; [7] 40% | [4]; [7] 33% | [5]; [7] 46% | [6]; [7] 46%

Cc1ccc(S(=O)(=O)Nc2cc(S(=O)(=O)O)c(N)c3c2C(=O)c2ccccc2C3=O)cc1
active: [1]; [8] 99% | [2]; [8] 99% | [4]; [8] 89% | [5]; [8] 78% | [6]; [8] 99%
inactive: [1]; [7] 51% | [1]; at 50.0 µM 60.2% | [2]; [7] 47% | [2]; at 50.0 µM 30.4% | [3]; [7] 25% | [3]; [8] 65% | [3]; at 50.0 µM 62.8% | [4]; [7] 43% | [4]; at 50.0 µM 66.2% | [5]; [7] 45% | [5]; at 50.0 µM 60.1% | [6]; [7] 53% | [6]; at 50.0 µM 60.5%

O=C(COc1ccc(Cl)cc1Cl)Nc1cccc(C(F)(F)F)c1
inactive: [1]; [7] -4% | [1]; [8] -3% | [1]; at 50.0 µM -4.5% | [2]; [7] -18% | [2]; [8] -25% | [2]; at 50.0 µM 7.95% | [3]; [7] -3% | [3]; [8] -2% | [3]; at 50.0 µM 9.65% | [4]; [7] -3% | [4]; [8] -13% | [4]; at 50.0 µM 41.9% | [5]; [7] 12% | [5]; [8] 0% | [5]; at 50.0 µM 1% | [6]; [7] 1% | [6]; [8] 10% | [6]; at 50.0 µM -0.4%
